This note sets out measurements from PubChem BioAssay (NCI).

About 83,000 compounds went through this panel and 20% of them were active in at least one assay; those are over-represented in the sample as a whole.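 Interpretation: 100, growth as untreated; towards 0, rising growth inhibition; 0, no net growth; 0 to -100, cell death. Compounds scoring below 10 were considered active.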 Unmarked numbers belong to inactive results. Activity calls are given as the source filed them.

Among the test systems are NCI-H23 lung; NCI-H226 lung; HOP-62 NSCLC; NCI-H460 lung; NCI-H522 lung; A549/ATCC NSCLC; 786-0 renal; COLO 205 colon; DU-145 prostate.
Common to all, as to test: NCI-60 one-dose screen, 48 h (100 = growth as untreated, 0 = no growth, -100 = all killed)
Conditions in all cases: 10 µM unless noted

Regarding `CCSc1nnc2n(Cc3ccccc3)c(=O)c3c(C)c(C(N)=O)sc3n12`, the growth is 110% with NCI-H23 lung; 93.8% in the test with NCI-H226 lung; 101% in the test with HOP-62 NSCLC; 109% in the test with NCI-H460 lung; 96% in the test with NCI-H522 lung; 97% in the test on A549/ATCC NSCLC. Besides, the growth was 105% in the test with 786-0 renal and 121% in the test on COLO 205 colon.
For `O=C(Nc1ccc(Cl)cc1)Nc1ccc(Nc2nncc3ccccc23)cc1`, the growth with NCI-H23 lung was 12.5%; with NCI-H226 lung, 33.3%; in the test on HOP-62 NSCLC, 38.7%; in the test with NCI-H460 lung, 9.89% (active); in the test with NCI-H522 lung it was 11.9%; with A549/ATCC NSCLC, 20.1%. The results for the growth in the test on 786-0 renal, in the test on COLO 205 colon and with DU-145 prostate were 50.4%, 18.6% and 33.7%, respectively.
In the case of `COc1cc(NC(=O)c2cc3ccccc3cc2O)c(OC)cc1Cl`, the growth with NCI-H23 lung is -19.3% (active); in the test with NCI-H226 lung, 13.5%; in the test on HOP-62 NSCLC it was -29.6% (active); with NCI-H460 lung it was 3.33% (active); in the test on NCI-H522 lung it was -30.1% (active); in the test on A549/ATCC NSCLC, 5.74% (active). Also, the growth is -5.13% (active) in the test with 786-0 renal, 41.6% in the test on COLO 205 colon and 25.6% in the test on DU-145 prostate.
With `O=C1/C(=C/c2ccc([N+](=O)[O-])s2)Oc2ccc(Br)cc21`, the growth was -48.3% (active) in the test with NCI-H23 lung; -57% (active) with NCI-H226 lung; -49.8% (active) in the test on HOP-62 NSCLC; -51.9% (active) in the test on NCI-H460 lung; -77.7% (active) with NCI-H522 lung; -39.6% (active) in the test with A549/ATCC NSCLC. Moreover, the figures for the growth in the test on 786-0 renal and in the test on DU-145 prostate were -13.4% (active) and -72.1% (active), respectively.
Regarding `CN(C)CCCN1c2nc3ccccc3cc2Sc2cc3ccccc3nc21`, the growth with NCI-H23 lung was -34.2% (active); in the test on NCI-H226 lung, 40.1%; with HOP-62 NSCLC, 32%; in the test with NCI-H460 lung it was -89.1% (active); in the test on NCI-H522 lung, -67.7% (active); with 786-0 renal, -86.3% (active). Also, the growth with COLO 205 colon was -89.2% (active).
As for `NNC(=O)NO`, the growth in the test with NCI-H23 lung was 98.6%; in the test with NCI-H226 lung, 103%; in the test on HOP-62 NSCLC, 88.9%; with NCI-H460 lung, 105%; in the test with NCI-H522 lung, 86%; in the test with A549/ATCC NSCLC, 101%. The growth was 98.5% in the test with 786-0 renal, 111% in the test on COLO 205 colon and 109% in the test with DU-145 prostate.
Take `Cc1c(N(C)CS(=O)(=O)O)c(=O)n(-c2ccccc2)n1C`: the growth in the test with NCI-H23 lung was 109%; in the test with NCI-H226 lung, 102%; in the test with HOP-62 NSCLC, 92.7%; in the test with NCI-H460 lung, 121%; in the test on NCI-H522 lung, 89.8%; with A549/ATCC NSCLC, 97.1%. Also, the growth is 91.5% with 786-0 renal, 115% in the test with COLO 205 colon and 112% in the test on DU-145 prostate.
For the molecule `CN=C(NC)N/N=C(C)\C=N\NC(=NC)NC`, the growth was 104% with NCI-H23 lung; 98.8% in the test on NCI-H226 lung; 100% in the test on HOP-62 NSCLC; 104% in the test on NCI-H460 lung; 102% with NCI-H522 lung; 100% with A549/ATCC NSCLC. Besides, the growth is 102% in the test on 786-0 renal and 109% with DU-145 prostate.
`O=C(CN1CCCCC1)Sc1nnc2sc3ccccc3n12`: the growth with NCI-H23 lung was 93.1%; in the test on NCI-H226 lung it was 84.9%; in the test on HOP-62 NSCLC, 89.9%; with NCI-H460 lung, 103%; with NCI-H522 lung, 99.5%; in the test with A549/ATCC NSCLC it was 109%. Also, the growth in the test with 786-0 renal was 106%; in the test with COLO 205 colon it was 121%; with DU-145 prostate it was 112%.
`c1cnc2n[nH]c(Nc3ncnc4c3sc3ncccc34)c2c1`: the growth was 82.4% in the test with NCI-H23 lung; 93.8% with NCI-H226 lung; 90.8% in the test on HOP-62 NSCLC; 96% in the test with NCI-H460 lung; 82.1% with NCI-H522 lung; 87.3% with A549/ATCC NSCLC. The figures for the growth with 786-0 renal, in the test with COLO 205 colon and in the test on DU-145 prostate were 106%, 107% and 115%, respectively.
As for `Nc1ncc(-c2cnn(C3CCNCC3)c2)cc1-c1nc2cc(Cl)ccc2o1`, the growth with NCI-H23 lung was -61.7% (active); in the test with NCI-H226 lung, -63.3% (active); in the test with HOP-62 NSCLC, -98.1% (active); in the test on A549/ATCC NSCLC it was -100% (active); in the test with 786-0 renal, -100% (active); in the test with COLO 205 colon, -100% (active). The growth in the test on DU-145 prostate is -100% (active).
Consider `Oc1[nH]c2ccc(Cl)cc2c1/C=c1/ccc2c(c1)N=C(c1ccc(C(F)(F)F)cc1)N=2`, for which the growth in the test on NCI-H23 lung is 67.2%; in the test with NCI-H226 lung it was 88.7%; with HOP-62 NSCLC it was 71.5%; with NCI-H460 lung it was 39.2%; in the test on NCI-H522 lung, 45.7%; in the test on A549/ATCC NSCLC, 70.5%. Besides, the growth in the test on 786-0 renal is 16.7%; in the test with DU-145 prostate, 70%.
As to `C/C(=N/N=C(N)N)c1ccc(Cl)cc1`, the growth in the test on NCI-H23 lung is 95.1%; in the test with NCI-H226 lung, 96%; with HOP-62 NSCLC, 98.8%; in the test on NCI-H460 lung it was 102%; with NCI-H522 lung, 89%; in the test on A549/ATCC NSCLC it was 106%. For the same molecule, the growth was 89.6% in the test on 786-0 renal and 106% with DU-145 prostate.
With `Cc1cc(NC(=O)Nc2cc(Cl)ccc2C)no1`, the growth is 88.3% with NCI-H23 lung; 105% in the test on NCI-H226 lung; 96.2% in the test on HOP-62 NSCLC; 102% in the test on NCI-H460 lung; 103% in the test with NCI-H522 lung; 108% with A549/ATCC NSCLC. In addition, the growth in the test on 786-0 renal is 102%; in the test with COLO 205 colon, 143%; with DU-145 prostate, 111%.
In the case of `Cc1cc([N+](=O)[O-])c(C)cc1C(=O)O`, the growth in the test on NCI-H23 lung was 104%; in the test with NCI-H226 lung it was 99.8%; in the test on HOP-62 NSCLC, 103%; with NCI-H460 lung it was 111%; with NCI-H522 lung, 96.1%; with A549/ATCC NSCLC, 108%. Moreover, the growth with 786-0 renal was 97%; in the test with COLO 205 colon, 108%; in the test with DU-145 prostate, 109%.
